Test results as given in PubChem BioAssay (NCI).
The panel holds about 83,000 compounds, 20% with a hit somewhere; the sample as a whole holds those more often.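 Negative percent growth values reflect cell death: -40 means 40% of the cells present at the start died, and -100 means all died.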 A number with no mark means an inactive call. Active and inactive are the calls of the source. Rule for the calls: active = growth percent below 10; inactive = the rest.

Legend:
Assay in all cases: NCI-60 one-dose screen, 48 h (100 = growth as untreated, 0 = no growth, -100 = all killed)
Details in all cases: 10 µM unless noted
HCT-15 colon = test system: HCT-15 colon
HT29 colon = test system: HT29 colon
SNB-75 CNS = test system: SNB-75 CNS
SNB-19 CNS = test system: SNB-19 CNS
U251 CNS = test system: U251 CNS
PC-3 prostate = test system: PC-3 prostate
SK-MEL-5 melanoma = test system: SK-MEL-5 melanoma
LOX IMVI melanoma = test system: LOX IMVI melanoma
SK-MEL-28 melanoma = test system: SK-MEL-28 melanoma
SK-MEL-2 melanoma = test system: SK-MEL-2 melanoma
EKVX NSCLC = test system: EKVX NSCLC
SN12C renal = test system: SN12C renal
UO-31 renal = test system: UO-31 renal
TK-10 renal = test system: TK-10 renal
ACHN renal = test system: ACHN renal
CAKI-1 renal = test system: CAKI-1 renal
A498 renal = test system: A498 renal
CCRF-CEM leukemia = test system: CCRF-CEM leukemia
MOLT-4 leukemia = test system: MOLT-4 leukemia
UACC-62 melanoma = test system: UACC-62 melanoma

| SMILES | growth (HCT-15 colon) | growth (HT29 colon) | growth (SNB-75 CNS) | growth (SNB-19 CNS) | growth (U251 CNS) | growth (PC-3 prostate) | growth (SK-MEL-5 melanoma) | growth (LOX IMVI melanoma) | growth (SK-MEL-28 melanoma) | growth (SK-MEL-2 melanoma) | growth (EKVX NSCLC) | growth (SN12C renal) | growth (UO-31 renal) | growth (TK-10 renal) | growth (ACHN renal) | growth (CAKI-1 renal) | growth (A498 renal) | growth (CCRF-CEM leukemia) | growth (MOLT-4 leukemia) | growth (UACC-62 melanoma) |
| --- | --- | --- | --- | --- | --- | --- | --- | --- | --- | --- | --- | --- | --- | --- | --- | --- | --- | --- | --- | --- |
| COc1ccc(C2CC(c3ccccc3)=NN2C(=O)c2cc(OC)c(OC)c(OC)c2)cc1O (stereo not drawn) | 16.2% | 36% | 34.7% | 47.3% | 20.6% | 22.5% | 22.4% | 42.9% | 64.9% | 76.5% | 46.7% | 37.5% | 30.3% | 63.2% | 37.5% | 52.9% | 17.3% | 17.9% | 18.9% |  |
| Cc1ccc2nc(-c3ccc(C(=O)N/N=C/c4ccc([N+](=O)[O-])cc4)cc3)[nH]c2c1 | 102% | 102% | 97.1% | 104% | 107% |  | 98.5% | 98.8% | 112% | 116% | 108% | 106% | 86.4% |  | 104% | 97.4% | 82.8% | 95.3% | 93.4% | 97.4% |
| COc1cc2c(cc1-c1c(C)noc1C)ncc1nc(CN3CCOCC3)n([C@H](C)COC(F)F)c12 | 23% | 12.1% | 3.11% (active) | 45.1% | 61.3% | 32.3% | 19.8% | 12.1% | 59.3% | 36.7% | 49.6% | 56.7% | 14.1% |  | 36.1% | 35.1% | -7% (active) | 44% | 59.5% |  |
| O=C(NCCCCCCNC(=O)OCc1ccc2c(Cl)cc(Cl)c(O)c2n1)OCc1ccc2c(Cl)cc(Cl)c(O)c2n1 | -29.1% (active) | -75% (active) | -96.2% (active) | 51.4% | -92.2% (active) |  | -95.5% (active) | -88.7% (active) | -89.8% (active) | -62% (active) | -69% (active) | -93.4% (active) | -100% (active) | -90.3% (active) | -97.5% (active) | -87.8% (active) | 34.9% | 2.24% (active) | -2.75% (active) | -94.3% (active) |
| Cc1cc(C)c2c(c1)N(C)c1ncnc(-n3c(C)nc4cc(C)ccc43)c1CC2C (stereo not drawn) | 32.6% | 34.3% | 29.4% | 50.4% | 34.5% | 24.7% | 13.6% | 43.1% | 59% | 46.7% | 45.2% | 62.3% | 39% |  | 39.4% | 37.3% | 0.985% (active) | 21.6% | 27.8% |  |
| Cc1cc(=O)oc2cc(Oc3nc(Br)cn4c(Br)cnc34)ccc12 | 95.6% | 99.9% | -2.07% (active) | 74.6% | 47.6% | 82.1% | 40.3% | 74.3% | 104% | 78% | 75.6% |  | 58.8% | 114% | 65.8% | 95.7% | 97.4% | 106% | 87.5% |  |
| CC[C@H](Nc1nc(N)nc(C)c1C#N)c1nc2cccc(CN(C)c3ncc(C(=O)NO)cn3)c2c(=O)n1-c1ccccc1 | 42.8% | -18.4% (active) | 29.1% | 11% | -69.6% (active) |  | -92.2% (active) | -86.6% (active) | 6.03% (active) | -5.85% (active) | 35.3% | 2.71% (active) | -4.88% (active) | -21.8% (active) | 24% | 18.1% | -40% (active) | 15.3% | 9.84% (active) | -80% (active) |
| c1ccc(-c2c(-c3ccccc3)[n+](Cc3ccc4ccccc4c3)cn2Cc2ccc3ccccc3c2)cc1 | -93.3% (active) | -89.9% (active) | -67.6% (active) | -66.4% (active) | -90% (active) |  | -100% (active) | -99.5% (active) | -91.5% (active) | -79.4% (active) | -46.7% (active) | -76% (active) | -22.4% (active) | -81.2% (active) | -100% (active) | -9.42% (active) | -95.4% (active) | -66% (active) | -67.7% (active) | -73.2% (active) |
| CC[C@@H](C(=O)[C@@H](C)[C@@H](O)[C@H](C)[C@@H]1O[C@@H]([C@@H](CC)C(=O)ONC(=O)c2ccccc2O)CC[C@@H]1C)C1O[C@]2(C=CC(=O)[C@]3(CC[C@@](C)([C@H]4CC[C@](O)(CC)[C@H](C)O4)O3)O2)[C@H](C)C[C@@H]1C (stereo partly drawn) | 44.5% | 33.9% | 64.3% | 48.4% | 32.1% |  | 11% | 45.4% | 73.3% | 76.9% | 45.2% | 24.1% | 36.9% | 75.8% | 50.2% | 39.2% | 36.4% | 36.6% | 45.1% | 63.3% |
| Cc1ccc2c(/C=C/C(=O)c3cc(CN4CCOCC4)c(O)c4nc(C)ccc34)cc(CN3CCOCC3)c(O)c2n1 | 0.566% (active) | -6.31% (active) | 23.3% | 36.4% | -24% (active) |  | 4.68% (active) | -66.8% (active) | -19.9% (active) | -2.61% (active) | 31.5% | 7.92% (active) | -16.8% (active) | 17.8% | -26.3% (active) | 12.9% | -16.5% (active) | 3.28% (active) | -2.3% (active) | -0.641% (active) |
| CC(C)(Sc1cc(C(C)(C)C)c(O)c(C(C)(C)C)c1)Sc1cc(C(C)(C)C)c(OC(=O)CCC(=O)O)c(C(C)(C)C)c1 | 22% | 24.2% | 94.2% | 47.4% | 34.4% |  | 50.1% | 56.1% | 54.1% | 23.4% | 44.1% | 34.2% | 33.2% | 60.5% | 44.5% | 54.5% | 63.6% | 35.8% | 73.3% | 6.79% (active) |
| CN(C)CCCNC(=O)c1cncnc1Nc1ccc2c(ccn2Cc2cccc(F)c2)c1 | 63.2% | 39.1% | 78% | 92.5% | 68.9% |  | 91.4% | 76.7% | 89.6% | 107% | 96.6% | 84.9% | 71.5% | 103% | 102% | 83.7% | 32.7% | 67% | 72% | 100% |
| C[N+]1=C(/C=C/c2ccccc2Cl)C(C)(C)c2ccccc21 | 101% | 91.4% | 95.5% | 107% | 84.2% |  | 92.2% | 85.5% | 103% | 109% | 96.9% | 103% | 71.5% | 114% | 110% | 89% | 87.1% | 47.1% | 70.3% | 91.9% |
| O=C1C=CC2(O)OC/C(=C\c3ccccc3)C(O)=C2C1=O (stereo not drawn) | -6.43% (active) | 17.8% | 38.8% |  | -35.2% (active) | 0.717% (active) | 31.3% | -82.8% (active) | 51.9% | 53.4% | 54.1% | -30.7% (active) | -91.5% (active) | 11.5% | -70.5% (active) | 10.6% | 108% | 2.55% (active) | 7.42% (active) | -64.1% (active) |
| COc1cc(Cc2cc(-c3ccccc3)nn(Cc3ccccc3)c2=O)cc(OC)c1OC | 29.1% | 32.2% | 61% |  | 32.9% | 22.7% | 40.2% | 43.7% | 56.2% | 38.4% | 14.7% | 40.9% | 21.6% | 45.2% | 27.9% | 44.4% | 51.1% | 34.8% | 5.01% (active) |  |
| CS(=O)(=O)Nc1cc(-c2ccc3ncnc(Nc4ccc(F)c(Cl)c4)c3c2)ccc1Cl | 41.3% | 34.8% | 30.5% | 57.6% | 42.4% |  | 28.8% | 37.9% | 57.1% | 62.5% | 20.9% | 52.7% | 36.5% | 17.3% | 27.2% | 18.1% | 6.7% (active) | 30.2% | 40.2% |  |
